Positions count from the first letter of the chain named. Whole data set: some 16,000 sequences, median “ka relative to ugcaugu” near 0.0091, cut for the highest 2% near 0.032. Many of the other results were omitted from the sample, so the highest values are more common in it than they were.
T1: RBFOX1 RRM (Homo sapiens, UniProt Q9NWB1 109-208)
T1 sequence: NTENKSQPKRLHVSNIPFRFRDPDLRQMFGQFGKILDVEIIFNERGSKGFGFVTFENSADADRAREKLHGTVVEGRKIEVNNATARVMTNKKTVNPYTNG

B1: CCGCACU (DNA:RNA)
RNA: GGGAGACCGGAAUUCAGAUUGUCCCCGCACUUUAAAUCCCGUCGUAGCCACCA
DNA 1: CAATCTGAATTCCGGTCTCCC
DNA 2: TGGTGGCTACGACGGGATT
B2: CGCCCCU (DNA:RNA)
RNA: B1 RNA with C26G, G27C, A29C
DNA 1: CAATCTGAATTCCGGTCTCCC
DNA 2: TGGTGGCTACGACGGGATT
B3: UUCUAAG (DNA:RNA)
RNA: B1 RNA with C25U, C26U, G27C, C28U, C30A, U31G
DNA 1: CAATCTGAATTCCGGTCTCCC
DNA 2: TGGTGGCTACGACGGGATT
B4: GGUGUGG (DNA:RNA)
RNA: GGGAGACCGGAAUUCAGAUUGUCCGGUGUGGUUAAAUCCCGUCGUAGCCACCA
DNA 1: CAATCTGAATTCCGGTCTCCC
DNA 2: TGGTGGCTACGACGGGATT
B5: AUUAACU (DNA:RNA)
RNA: B1 RNA with C25A, C26U, G27U, C28A
DNA 1: CAATCTGAATTCCGGTCTCCC
DNA 2: TGGTGGCTACGACGGGATT
B6: GUUCCAG (DNA:RNA)
RNA: B4 RNA with G26U, G28C, U29C, G30A
DNA 1: CAATCTGAATTCCGGTCTCCC
DNA 2: TGGTGGCTACGACGGGATT
B7: UAUCCAA (DNA:RNA)
RNA: B1 RNA with C25U, C26A, G27U, A29C, C30A, U31A
DNA 1: CAATCTGAATTCCGGTCTCCC
DNA 2: TGGTGGCTACGACGGGATT
B8: CCACCGU (DNA:RNA)
RNA: B1 RNA with G27A, A29C, C30G
DNA 1: CAATCTGAATTCCGGTCTCCC
DNA 2: TGGTGGCTACGACGGGATT
B9: GUAAUAU (DNA:RNA)
RNA: B4 RNA with G26U, U27A, G28A, G30A, G31U
DNA 1: CAATCTGAATTCCGGTCTCCC
DNA 2: TGGTGGCTACGACGGGATT

biological target: T1, RBFOX1 RRM; assay: EMSA; HiTS-Eq, 1 nM pool, 10 min; buffer printed only for the single-RNA assays: 10 mM Tris pH 7.5, 150 mM NaCl, 3.4 mM EDTA, 0.001% NP-40, 30 C; conditions: tags: His6 N-terminal (pET28a); label: 5' 32P
Summary of the method: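 Relative association constants, normalised to the cognate motif, were derived by comparing read counts of each RNA species with those of the control reaction. The RNA sequenced was the free fraction, separated by 8% native PAGE after a 10 min equilibration in 50 µL of 1 nM 5′-radiolabelled RNA (7 randomized nucleotides) with increasing concentrations of purified wild-type or mutant RbFox RRM.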

| Binder | binding signal |
| --- | --- |
| B1 | 0.00621 KA relative to UGCAUGU |
| B2 | 0.00718 KA relative to UGCAUGU |
| B3 | 0.00998 KA relative to UGCAUGU |
| B4 | 0.0188 KA relative to UGCAUGU |
| B5 | 0.00102 KA relative to UGCAUGU |
| B6 | 0.0134 KA relative to UGCAUGU |
| B7 | 0.00131 KA relative to UGCAUGU |
| B8 | 0.0012 KA relative to UGCAUGU |
| B9 | 0.00279 KA relative to UGCAUGU |

Source: publication PMC9911399, “Two distinct binding modes provide the RNA-binding protein RbFox with extraordinary sequence specificity”
